Source: PubChem
AMA1 RON2 block – AMA1-RON2 (P. falciparum) interaction inhibition; Potency, µM (titrated, usually from 58.2 µM), usual class: inhibitors; AID 720542; AlphaScreen AMA1-biotinylated RON2 peptide binding; hit rate 0.2% among 360,000; also: nearly all actives have a fitted effect of over 45% in size
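AMA1 (3D7) with his tag at 25 nM final met compounds first, then biotinylated RON2 peptide at 25 nM; detection used donor plus acceptor beads, 10 µg/mL apiece, read by AlphaScreen after 30 min at room temperature.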
Pf growth 96h – inhibits malaria parasite growth, 96 h. hit rate 6.9% among 320,000. P. falciparum luciferase reporter growth, 96 h. Potency, µM (series often up to 28.7 µM), actives largely listed as inhibitors
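Cell-based qHTS: luciferase-tagged P. falciparum in erythrocytes (2% hematocrit, 0.05% parasitemia final) incubated with compounds for 96 hours, 37 C, 5% CO2; luciferase detection reagent then added and luminescence measured.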
Shiga inhibitor – Shiga toxin inhibition. Vero cells, Shiga toxin protein synthesis inhibition reporter. inhibition, % at 38.7 µM. hit rate 9.2% among 290,000; in the data active = inhibition mostly above about 28%, no sharp cut-off; inactive = mostly below about 43%
HCV inh – HCV inhibition; Huh7.5.1 HCVcc-Cre infection, luciferase reporter, 44 h; Potency, µM (doses to about 41.8 µM), most hits filed as inhibitors; hit rate 3.4% among 340,000; AID 651820
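Whole-lifecycle infectious HCVcc-Cre system; cells 1,000/well, compound then virus (~0.5 moi) added 4 h after plating, 44 h culture. Luciferase read 15 sec following 15 min substrate incubation, room temp.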
Pf growth 48h – P. falciparum growth inhibition at 48 hours (one generation); P. falciparum luciferase growth in erythrocytes, 48 h; Potency, µM (titrated, usually from 28.7 µM), usual class: inhibitors; hit rate 5.9% among 310,000; AID 504832
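Luciferase-expressing P. falciparum in infected erythrocytes (2% hematocrit, 0.1% parasitemia final) in RPMI 1640/0.5% Albumax were exposed to compound for 48 hours at 37 C, 5% CO2; growth read as luminescence.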
CHX counter – counter-screen for Shiga toxin inhibitors: cycloheximide protein synthesis inhibition. max response, %. AID 2314. hit rate 12% among 300,000. cell reporter, cycloheximide protein synthesis inhibition counterscreen; in the data active = max response mostly above about 13%, no sharp cut-off; inactive = mostly below about 14%; also: read at 38.3 µM for the half of the compounds with a filed dose
A number is an active result; 0 = inactive; ? = inconclusive; - = no result shown; [ ] = another dose, or the depositor's remark. Sampled rows, rich in hits. Any-hit rate of the full collection: about 21%. Unless noted, calls follow the shape of the dose curve; as a rule, active = well fitted curve in the direction sought with a large enough effect; inconclusive = small, poorly fitted or top-dose-only effect, or another doubt; inactive = no such curve, though single readings can be large; an effect the other way counts as inactive or inconclusive.

SMILES	AMA1 RON2 block	Pf growth 96h	Shiga inhibitor	HCV inh	Pf growth 48h	CHX counter
CC(=O)c1ccc(N2CCN(S(=O)(=O)c3ccccc3)CC2)c(F)c1	0	?	0	0	0	0
Cn1ccnc1SCC(=O)Nc1ccc(F)c([N+](=O)[O-])c1	0	?	0	0	0	0
Cc1ccccc1-c1cc2nc(NCc3ccc4occc4c3)n(C)c(=O)c2s1	0	-	-	-	-	-
Cc1ccc(NC(=O)Cn2nc(C(=O)O)c3ccccc3c2=O)cc1S(=O)(=O)N1CCCCCC1	0	-	-	0	-	-
COc1ccccc1NC(=O)c1ccc2ccccc2c1	-	-	68	-	-	54
O=C(NCCN1CCOCC1)c1ccccc1N1C(=O)[C@@H]2Cc3c([nH]c4ccccc34)C(c3ccc(F)cc3)N2C1=O (some centres not stated)	0	?	0	0	?	0
Nc1ccccc1Sc1nc2ccccc2[nH]1	0	?	59	?	?	23
Cc1oc(-c2ccc(-c3ccccc3)cc2)nc1CN1CCN(CC(=O)N(C)C)CC1	0	0	108	0	0	52
CCc1ccc(C(=O)NC(=S)Nc2ccc(N3CCOCC3)cc2)cc1	0	?	0	?	?	0
Cc1ccc(NC(=O)/C(CN(C)C)=N\O)cc1	0	0	62	0	0	27
C/C(=N\n1c(C)nc2ccccc2c1=O)c1ccc(N)cc1	0	-	-	0	-	-
CCOC(=O)C1=C(C)NC(=S)NC1c1ccc(OCC(=O)N2CCCCC2)cc1 (configuration not stated)	0	?	0	0	0	0
COc1ccc(NC(=O)C2CCN(S(=O)(=O)c3ccc(N4CCCC4=O)cc3)CC2)cc1OC	0	13.1µM	0	0	?	0
O=C(Cc1ccc(Cl)cc1)NNC(=S)NC(=O)c1cccnc1	0	4.1µM	0	0	0	0
Cc1c(/C(O)=C2\C(=O)C(=O)N(CCN(C)C)C2c2cccs2)cnn1-c1ccccc1 (configuration not stated)	0	13µM	0	0	0	19
CC(=O)N1N=C(c2ccc(Br)cc2)CC1c1ccc(Br)cc1 (configuration not stated)	0	-	-	-	-	-
O=C(NCc1ccccc1)c1cc(C2CCCCN2C(=O)c2ccc(Cl)cc2)on1 (configuration not stated)	0	-	-	-	-	-
CCc1nc2ccc(C(=O)Nc3cc(-c4ccccc4)ccc3OC)cn2c1N(C=O)CCC(C)C	0	-	-	-	-	-
CC(NC(=O)COC(=O)c1ccc[nH]c1=O)c1ccccc1 (configuration not stated)	0	-	-	0	-	-
CC1CCCCN1CCn1c(=S)[nH]c2ncccc2c1=O (configuration not stated)	0	0	0	0	0	0
C/C(=N\NC(=O)c1cccc2ccccc12)c1cccs1	0	0	70.2	0	0	29.4
C#CCOc1ccccc1C(N)=O	0	0	0	0	0	0
Cc1ccc(OCCN2CCN(c3nc(NCc4ccco4)c4ccccc4n3)CC2)cc1	0	0	0	11.2µM	?	0
C#CCN1C(=O)S/C(=C\c2ccc(-c3ccc(C(=O)O)cc3C)o2)C1=O	0	0	41.8	0	0	38.8
COC(=O)N/N=C\c1c(C)nn(-c2ccccc2)c1Cl	0	0	58	0	0	23
SMILES	AMA1 RON2 block	Pf growth 96h	Shiga inhibitor	HCV inh	Pf growth 48h	CHX counter
COc1ccc(-c2ccc(OC)c(OC)c2OC)c(OC)c1OC	0	-	-	0	-	-
CCCC[C@@H]1C=C(C(=O)O)[C@H](c2ccc(CC)cc2)N1S(=O)(=O)c1ccc(C)cc1	0	-	-	0.562µM	-	-
COc1ccc(CN(C)CC(=O)Nc2ccccc2C(=O)NC2CC2)cc1F	0	-	-	?	-	-
O=C(NCc1ccccc1)C(c1ccc(O)cc1)N(C(=O)Cn1nnc(-c2cccs2)n1)c1ccc2c(c1)OCCO2 (configuration not stated)	0	0	0	?	12µM	0
O=C(NC1CCN(Cc2ccccc2)CC1)c1ccc2c(c1)[nH]c(=O)n2Cc1ccc(F)cc1	0	0	0	2.5µM	0	0
COc1ccc(NC(=O)c2ccc3c(c2)C(=O)N(Cc2ccncc2)C3=O)cc1S(N)(=O)=O	0	-	-	?	-	-
COc1ccc(N2CCN(C(=O)C3CCCN(S(=O)(=O)c4ccc5c(c4)oc(=O)n5C)C3)CC2)cc1 (configuration not stated)	0	?	0	0	12µM	0
Cc1cc(C)c2[nH]c(=O)c(C(c3nnnn3C(C)(C)C)N3CCN(C(=O)c4ccco4)CC3)cc2c1 (configuration not stated)	0	-	0	0	?	0
O=C1N(Cc2cccnc2)C[C@@H]2C[C@@H](c3cccc(Oc4ccccc4)c3)N3CCC[C@@]123	0	?	0	0	?	0
CCOC(=O)C1CCCN(C(=O)c2cn(C)c3ccc(S(=O)(=O)N4CCCC4)cc3c2=O)C1 (configuration not stated)	0	0	0	?	0	0
c1ccc(CNc2cccnc2)cc1	0	-	-	-	-	-
C[C@H]1CN([C@@H](C)CO)C(=O)CCCn2nncc2CO[C@@H]1CN(C)C(=O)c1ccc2ccn(C)c2c1	0	-	-	-	-	-
Cc1ccc(S(=O)(=O)NCCn2nc(C)nc2C)cc1	0	0	0	0	0	0
Cc1ccc2oc(C(=O)N(C)CCC(O)c3ccccc3)c(C)c2c1 (configuration not stated)	0	?	22	0	0	0
CC(=O)c1sc(NC(=O)C2COc3ccccc3O2)nc1C (configuration not stated)	0	0	0	0	0	21
O=C(c1ccc2oc(CCc3ccccc3)nc2c1)N1CC[C@H](O)C1	0	7.4µM	85	0	0	38
Cc1nn(CC(=O)N(C)Cc2ccccc2)c(=O)c2cccn12	0	0	46	0	0	0
N#CCSc1nc2ccc(N3CCCCC3)cc2c(=O)n1Cc1ccccc1	0	-	38	?	?	21
O=C(CCc1nnc(CCC2CCCCC2)o1)NCCc1ccccn1	0	0	0	0	0	0
CC(C)(C)OC(=O)N[C@H]1C=C[C@@H](OC(=O)CC(=O)OCC(F)(F)F)C1	0	-	-	0	-	-
Cc1cccc(-n2ncc3c2CCCC3NC(=O)C2(C(N)=O)CC2)c1C (configuration not stated)	0	?	0	1.6µM	0	0
CCOC(CNC(=O)c1cc2c(=O)n(CC)c3ccccc3c2s1)OCC	0	0	0	?	0[0.00184 µM]	0
COC(=O)c1ccc2nc(-c3ccc(Cl)cc3)c(Cc3cccc(Cl)c3)n2c1	0	-	-	-	-	-
CCCc1ccc(C(C)NC(=O)c2cnccn2)cc1 (configuration not stated)	0	0	0	0	?	0
CC(C)[C@H](NS(=O)(=O)c1ccc2c(c1)OCCO2)C(=O)OCC(=O)Nc1ccccc1	0	0	0	0	0	14
CN(C)CCCOC(=O)COc1ccc(Br)cc1	0	0	0	0	?	0
CNC(=O)C1CN(C(=O)c2cccc(S(=O)(=O)N3c4ccccc4CC3C)c2)c2ccccc2O1 (configuration not stated)	0	?	-	0	?	-
Cc1nc(NC(=O)c2ccccc2)sc1-c1csc(Nc2ccc(C(=O)O)cc2)n1	0	2.9µM	0	?	0	10
CN(Cc1cccs1)C(=O)CSc1nc(N)cc(N)n1	0	0	0	0	0	0
CNC(=O)Nc1ccc2snnc2c1	0	12µM	0	0	-	0
